From PubChem BioAssay (NCATS)
Records with an inconclusive call do not appear. The source made the active and inactive calls. Calls come from the whole dose curve; as a rule, active = well fitted curve in the direction sought with a large enough effect; inconclusive = small, poorly fitted or top-dose-only effect, or another doubt; inactive = no such curve, though single readings can be large; an effect the other way counts as inactive or inconclusive.

How the values were obtained:
[1] = MultiTox-Fluor Cytotoxicity Assay - LYMP1-001 - Dead Cells (AID 946)
Procedure, shortened: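 In this qHTS, 15 uM tetraoctylammonium bromide defined 100% and DMSO defined basal activity. Lymphoblastoid cells (LYMP1-001, 2500 per well) received compound for 16 hr at 37 C before a fluorogenic dead-cell substrate readout at 485/520 nm.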

[2] = MultiTox-Fluor Cytotoxicity Assay - LYMP1-001 - Live Cells (AID 947)
[3] = Cell Viability - LYMP1-002 - Assay at 16 hr (AID 948)
Procedure, shortened: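 In this qHTS, lymphoblastoid LYMP1-002 cells (human) receive compounds for 16 hr at 37 C. Viability is taken from CellTiter-Glo ATP luminescence, and AC50 derives from standard Hill fits.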

[4] = MultiTox-Fluor Cytotoxicity Assay - LYMP1-002 - Live Cells (AID 955);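 note: cells exposed to compound for 16 hours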
Procedure, shortened: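 Human lymphoblastoid LYMP1-002 cells, 2500/well, treated 16 h at 37 C in complete medium. Live-cell protease activity via GF-AFC fluorescence (Ex/Em 405/510) after 60 min reagent incubation; AC50 from Hill fits.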

[5] = MultiTox-Fluor Cytotoxicity Assay - LYMP1-002 - Dead Cells (AID 960);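 note: cells exposed to compound for 16 h at 37 °C; nearly all actives have a fitted effect of over 60% in size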
Procedure, shortened: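 Human lymphoblastoid LYMP1-002 cells, 2500/well, treated 16 h at 37 C; dead-cell protease cleavage of bis-AAF-R110 read by fluorescence (485/520); normalized to DMSO and 15 uM tetraoctylammonium bromide; AC50 from Hill fit.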

[6] = MultiTox-Fluor Cytotoxicity Assay - LYMP1-003 - Dead Cells (AID 961);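 note: cells exposed to compound for 16 h at 37 °C; nearly all actives have a fitted effect of over 70% in size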
Procedure, shortened: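 Acute toxicity is scored as increased dead-cell protease activity in human lymphoblastoid LYMP1-003 cells after 16 h compound exposure in complete culture medium. Activity is normalized to DMSO basal and 15 uM tetraoctylammonium bromide as full response.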

[7] = MultiTox-Fluor Cytotoxicity Assay - LYMP1-003 - Live Cells (AID 962);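 note: cells exposed to compound for 16 hours at 37 °C; cytotoxic hits lower the live-cell protease signal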
Procedure, shortened: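 LYMP1-003 lymphoblastoid cells, 2500/well in complete medium, treated 16 h at 37 C; live-cell protease cleavage of GF-AFC read by fluorescence (Ex/Em 405/510) after 60 min reagent; AC50 from Hill fits of concentration-response.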

[8] = Cell Viability - LYMP1-003 - Assay at 24 hr (AID 963)
Procedure, shortened: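 Human lymphoblastoid LYMP1-003 cells, 2500/well, treated 24 h at 37 C in complete medium. Viability read as intracellular ATP by CellTiter-Glo luminescence after 30 min at room temperature; AC50 from Hill-equation fits of qHTS concentration-response.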

[9] = Cell Viability - LYMP1-003 - Assay at 40 hr (AID 964); note: series mostly up to about 92 µM; nearly all actives have a fitted effect of over 60% in size
Procedure, shortened: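 LYMP1-003 human lymphoblastoid cells, 2500/well, preincubated 5 h at 37 C, then treated with compound for 40 h at 37 C. Intracellular ATP read by CellTiter-Glo luminescence after 30 min at room temperature; AC50 from Hill-equation fits.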

[10] = Cell Viability - LYMP2-003 (AID 965);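 note: cells exposed to compounds for 24 h before reading; nearly all actives have a fitted effect of over 50% in size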
Procedure, shortened: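 qHTS, human lymphoblastoid line, 2500 cells/well, complete medium. 24 h drug, 37 C. ATP-based luminescent readout; Hill-fit AC50.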

[11] = Cell Viability - LYMP2-004 (AID 966); note: nearly all actives have a fitted effect of over 65% in size
Procedure, shortened: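 Lymphoblastoid LYMP2-004 cells, 2500 per well, were preincubated for 5 hr and then treated with compound for 24 h at 37 C in complete medium. Viability was read as cellular ATP by CellTiter-Glo luminescence, and AC50 values were taken from Hill fits to concentration-response data.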

[12] = Cell Viability - LYMP2-005 (AID 967); note: series mostly up to about 92 µM
Procedure, shortened: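 Luciferase-based ATP quantitation served as the viability measure in human lymphoblastoid LYMP2-005 cells exposed to test compounds for 24 h at 37 C in complete culture medium. Potency (AC50) was obtained by fitting concentration-response curves with the Hill equation.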

[13] = Cell Viability - LYMP2-009 (AID 968); note: series mostly up to about 92 µM; nearly all actives have a fitted effect of over 55% in size
[14] = Cell Viability - LYMP2-011 (AID 969); note: nearly all actives have a fitted effect of over 60% in size
Procedure, shortened: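 2500 cells/well in complete medium, compound-treated 24 h at 37 C. Viability read as intracellular ATP by CellTiter-Glo luminescence after 30 min at room temperature. AC50 from Hill fits of qHTS concentration-response data.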

[15] = Cell Viability - LYMP2-013 (AID 970); note: series mostly up to about 92 µM; nearly all actives have a fitted effect of over 55% in size
Procedure, shortened: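 Human lymphoblastoid LYMP2-013 cells, 2500/well, treated 24 h at 37 C in complete medium; viability as intracellular ATP by CellTiter-Glo luminescence after 30 min. AC50 from Hill fits of qHTS concentration-response.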

[16] = Cell Viability - LYMP2-015 (AID 971); note: nearly all actives have a fitted effect of over 55% in size
Procedure, shortened: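 LYMP2-015 human lymphoblastoid cells (2500/well) in complete medium, compound-treated 24 h at 37 C; viability read as cellular ATP by CellTiter-Glo luminescence after 30 min at room temperature. AC50 from Hill-equation fits of qHTS concentration-response data.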

[17] = Cell Viability - LYMP2-017 (AID 972); note: series mostly up to about 92 µM; nearly all actives have a fitted effect of over 55% in size
Procedure, shortened: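 LYMP2-017 human lymphoblastoid cells (2500/well) settled 5 hr at 37 C, then exposed to compound 24 hr at 37 C in complete medium. Viability taken as intracellular ATP by CellTiter-Glo luminescence after 30 min at RT; AC50 from Hill fits.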

[18] = Cell Viability - LYMP2-021 (AID 974)
Procedure, shortened: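 Human lymphoblastoid LYMP2-021 cells, 2500/well in complete medium, treated 24 hours at 37 C. Intracellular ATP by CellTiter-Glo luminescence (30 min, RT); AC50 from Hill fits of concentration-response.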

[19] = Cell Viability - LYMP2-023 (AID 975)
Procedure, shortened: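 LYMP2-023 human lymphoblastoid cells, 2500/well, preincubated 5 hr at 37 C, then compound-treated 24 hr at 37 C in complete medium. CellTiter-Glo luminescence (ATP) after 30 min at room temperature; AC50 from Hill-equation fits; tetraoctylammonium bromide positive control.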

[20] = Cell Viability - LYMP2-002 (AID 977);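 note: series mostly up to about 92 µM; compound exposure lasted 24 h at 37 °C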
Procedure, shortened: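 Human lymphoblastoid LYMP2-002 cells, 2500 per well, exposed to compounds for 24 h at 37 C in complete medium; viability read as intracellular ATP by CellTiter-Glo luminescence, AC50 from Hill fits.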

[21] = Cell Viability - LYMP2-006 (AID 978); note: series mostly up to about 92 µM; nearly all actives have a fitted effect of over 60% in size
Procedure, shortened: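 In this cytotoxicity screen, the human lymphoblastoid line grew in complete medium with test compounds for 24 hr at 37 C. Cellular ATP served as the viability signal.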

[22] = Cell Viability - LYMP2-007 (AID 979)
Procedure, shortened: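 Human lymphoblastoid LYMP2-007 cells (2500/well) preincubated 5 h at 37 C, then treated 24 h at 37 C in complete medium. Viability by CellTiter-Glo ATP luminescence after 30 min at room temperature; AC50 from Hill fits.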

[23] = Cell Viability - LYMP2-008 (AID 980); note: nearly all actives have a fitted effect of over 60% in size
Procedure, shortened: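 LYMP2-008 lymphoblastoid cells (2500/well) plated 5 h, then treated 24 h at 37 C in complete medium. Viability read as intracellular ATP by CellTiter-Glo luminescence after 30 min at room temperature; AC50 from Hill fits.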

Measured: Potency

Oc1c(Cl)c(Cl)c(Cl)c(Cl)c1Cl
inactive: [1] | [2] | [3] | [4] | [5] | [6] | [7] | [8] | [9] | [10] | [11] | [12] | [13] | [14] | [15] | [16] | [17] | [18] | [19] | [20] | [21] | [22] | [23]
